Test results: PubChem BioAssay (NCI)
Compounds without any hit were thinned out: in the full panel of roughly 83,000, 20% have a hit.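 48-hour exposure, single concentration, 96-well plates; percent growth endpoint where 0 means no net growth. Active: below 10.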 Calls of active or inactive are those of the source.

Each molecule was assayed on SK-MEL-2 melanoma (assay: NCI-60 one-dose screen, 48 h (100 = growth as untreated, 0 = no growth, -100 = all killed)). Settings: 10 µM unless noted.

Row | SMILES | growth
1 | CC(C)(C)N1CCC1CN (stereo not drawn) | 72.1% (inactive)
2 | C=C1C(=O)O[C@H]2[C@H]1CC/C(COC(=O)c1cc3cc(OC)ccc3[nH]1)=C\CC[C@@]1(C)O[C@@H]21 | -76.2% (active)
3 | CC[C@]1(O)C[C@@H]2CN(CCc3c([nH]c4ccccc34)[C@@](C(=O)OC)(c3cc4c(cc3OC)N(C)[C@H]3[C@@](O)(C(N)=O)[C@H](O)[C@]5(CC)[C@@H]6C[C@@H]6CN6CC[C@]43[C@@H]65)C2)C1 | 22.4% (inactive)
4 | CC(=O)O[C@H]1[C@@H]2OC(=O)C(CSc3ccccc3)[C@@H]2C[C@H]2O[C@]2(C)CC/C=C(\C)CCC[C@@H]1C (stereo partly drawn) | 35.6% (inactive)
5 | C#CCOc1ccc2ncnc(N3CCC(NC(=O)CCl)CC3)c2c1 | 69.6% [8.25 µM] (inactive)
6 | CCC(=O)c1ccc(Cl)s1 | 102% (inactive)
7 | O=C1CC[C@H](c2ccc(O)c3c2C(=O)[C@@H]2O[C@@H]2C3=O)c2cccc(O)c21 | 69.5% (inactive)
8 | COc1ccc(S(=O)(=O)N2CC3(COC3)C2)cc1NC(=O)c1[nH]c(C)c2c1CCCCC2=O | 62.7% (inactive)
9 | O=C1/C(=C/c2ccc3c(c2)OCO3)SC(=S)N1CCc1ccc(O)cc1 | 100% (inactive)
10 | Oc1ccccc1-c1nnc(CNc2ccc(Cl)cc2)o1 | 30.1% (inactive)
11 | Cc1ccc(OC(=O)c2ccc(Cl)cc2)cc1 | 103% (inactive)
12 | O=C(CCCCC(=O)N/N=C\c1ccccc1O)N/N=C\c1ccccc1O | 75.6% (inactive)
13 | Cc1ccc(NC(=O)/C=C/c2ccccc2)c(C(N)=O)c1 | 67% (inactive)
14 | CN1CCN(CCCOc2cccc3nc(Nc4ccc(Cl)c(F)c4)ccc23)CC1 | 83.7% (inactive)
15 | NC1=C(Cl)C(=O)c2ccc(S(N)(=O)=O)cc2C1=O | -73.6% (active)
16 | O=C1c2cc3c(cc2-c2c1c1ccc(Cl)cc1c(=O)n2CCCN1CCOCC1)OCO3 | 100% (inactive)
17 | O=C1C=CC(=O)N1c1ccc2c(c1)Cc1cc(F)ccc1-2 | 107% (inactive)
18 | OC(c1cc2cc(Cl)c(Cl)cc2c2cc(C(F)(F)F)ccc12)C1CCCCN1 (stereo not drawn) | -54.2% (active)

Row | SMILES | growth
19 | Brc1ccc(-c2csc(Nc3ccccn3)n2)cc1 | 69.8% (inactive)
20 | O=C(Cc1ccccc1Nc1c(Cl)cccc1Cl)NN1C(=O)/C(=C/c2ccc(Br)cc2)SC1=S | 99.9% (inactive)
21 | COc1ccc(C2CC(c3ccc(Cl)cc3)=NN2/C=C2\SC(=S)N(NC(=O)Cc3ccccc3Nc3c(Cl)cccc3Cl)C2=O)cc1 (stereo not drawn) | 80.5% (inactive)
22 | CCOC(=O)c1csc(NC(=O)COc2cccc(/C=C3\CSc4ccccc4C3=O)c2)n1 | -49.8% (active)
23 | Cn1cc(-c2nonc2-c2c[nH]c3ccccc23)c2cccnc21 | 8.48% (active)
24 | COc1cc(/C=C/c2cc(/C=C/c3ccc(O)c(OC)c3)n(-c3c(C)cccc3C)c(=O)n2)ccc1O | -6.04% (active)
25 | COc1cccc(C2=NN3C(C2)c2cc(Br)cc(OC)c2OC32CCN(Cc3ccccc3)CC2)c1 (stereo not drawn) | 102% (inactive)
26 | CC(C)(C)c1cc(C(C)(C)C)cc(S(=O)(=O)Nc2cc3ccccc3cc2C(=O)NCCN)c1 | 62.3% (inactive)
27 | O=C(N(c1ccccc1)c1ccccc1)n1ccc2nc(Cl)nc(Cl)c21 | 58.6% (inactive)
28 | Cc1[nH]c(-c2cc(N)ccc2Cl)c2c1C(=O)CCCC2 | 31% (inactive)
29 | NC(=O)c1cc(Cl)ccc1NC(=O)/C=C/c1ccccc1 | 57.7% (inactive)
30 | Cn1ncc2c(=O)nc3c(-c4ccccc4)n[nH]n3c21 | 112% (inactive)
31 | Cn1cc(C(=O)c2nc(-c3c[nH]c4ccc(Br)cc34)no2)c2cc(F)ccc21 | 97.5% (inactive)
32 | Cc1[nH]c(-c2ccc3cc[nH]c3c2)c2c1C(=O)CCCC2 | 71% (inactive)
33 | O=C1/C(=C(/c2ccccc2)N2CCOCC2)Cc2ccccc21 | 90.4% (inactive)
34 | Cn1c(NCCc2ccc(O)c(O)c2)nc2c1c(=O)n(Cc1ccc(Cl)c(Cl)c1)c(=O)n2C | 91.2% (inactive)
35 | Cc1nn(-c2ccc(F)cc2)c2ncnc(Oc3ccc(NC(=O)Nc4ccc(Cl)c(C(F)(F)F)c4)cc3)c12 | 102% (inactive)

Each molecule was assayed on EKVX NSCLC in the same assay as above. Settings: 10 µM unless noted.

Row | SMILES | growth
36 | CC(C)(C)N1CCC1CN (stereo not drawn) | 90.1% (inactive)
37 | C=C1C(=O)O[C@H]2[C@H]1CC/C(COC(=O)c1cc3cc(OC)ccc3[nH]1)=C\CC[C@@]1(C)O[C@@H]21 | -86.2% (active)
38 | CC[C@]1(O)C[C@@H]2CN(CCc3c([nH]c4ccccc34)[C@@](C(=O)OC)(c3cc4c(cc3OC)N(C)[C@H]3[C@@](O)(C(N)=O)[C@H](O)[C@]5(CC)[C@@H]6C[C@@H]6CN6CC[C@]43[C@@H]65)C2)C1 | 41.1% (inactive)
39 | Cc1nn(-c2ccc(F)cc2)c2ncnc(Nc3ccc(NC(=O)Nc4ccc(Cl)c(C(F)(F)F)c4)cc3)c12 | 43.9% (inactive)
40 | O=C(N/N=C/c1ccccc1O)c1ccccc1Nc1ccnc(C(F)(F)F)c1 | 3.03% (active)
41 | C#CCOc1ccc2ncnc(N3CCC(NC(=O)CCl)CC3)c2c1 | 72.7% [8.25 µM] (inactive)
42 | CCC(=O)c1ccc(Cl)s1 | 117% (inactive)
43 | O=C1CC[C@H](c2ccc(O)c3c2C(=O)[C@@H]2O[C@@H]2C3=O)c2cccc(O)c21 | 102% (inactive)
44 | COc1ccc(S(=O)(=O)N2CC3(COC3)C2)cc1NC(=O)c1[nH]c(C)c2c1CCCCC2=O | 58.2% (inactive)
45 | O=C1/C(=C/c2ccc3c(c2)OCO3)SC(=S)N1CCc1ccc(O)cc1 | 98.8% (inactive)
46 | Oc1ccccc1-c1nnc(CNc2ccc(Cl)cc2)o1 | 38.9% (inactive)
47 | Cc1ccc(OC(=O)c2ccc(Cl)cc2)cc1 | 99.1% (inactive)
48 | Cc1ccc(NC(=O)/C=C/c2ccccc2)c(C(N)=O)c1 | 64.1% (inactive)
49 | CN1CCN(CCCOc2cccc3nc(Nc4ccc(Cl)c(F)c4)ccc23)CC1 | 61.7% (inactive)
50 | NC1=C(Cl)C(=O)c2ccc(S(N)(=O)=O)cc2C1=O | -77.6% (active)
51 | O=C1c2cc3c(cc2-c2c1c1ccc(Cl)cc1c(=O)n2CCCN1CCOCC1)OCO3 | 93.8% (inactive)
52 | OC(c1cc2cc(Cl)c(Cl)cc2c2cc(C(F)(F)F)ccc12)C1CCCCN1 (stereo not drawn) | -24.8% (active)

Row | SMILES | growth
53 | Brc1ccc(-c2csc(Nc3ccccn3)n2)cc1 | 70% (inactive)
54 | O=C(Cc1ccccc1Nc1c(Cl)cccc1Cl)NN1C(=O)/C(=C/c2ccc(Br)cc2)SC1=S | 98.5% (inactive)
55 | COc1ccc(C2CC(c3ccc(Cl)cc3)=NN2/C=C2\SC(=S)N(NC(=O)Cc3ccccc3Nc3c(Cl)cccc3Cl)C2=O)cc1 (stereo not drawn) | 62.2% (inactive)
56 | CCOC(=O)c1csc(NC(=O)COc2cccc(/C=C3\CSc4ccccc4C3=O)c2)n1 | -36.2% (active)
57 | Cn1cc(-c2nonc2-c2c[nH]c3ccccc23)c2cccnc21 | 49.7% (inactive)
58 | COc1cc(/C=C/c2cc(/C=C/c3ccc(O)c(OC)c3)n(-c3c(C)cccc3C)c(=O)n2)ccc1O | 17.7% (inactive)
59 | COc1cccc(C2=NN3C(C2)c2cc(Br)cc(OC)c2OC32CCN(Cc3ccccc3)CC2)c1 (stereo not drawn) | 94.8% (inactive)
60 | CC(C)(C)c1cc(C(C)(C)C)cc(S(=O)(=O)Nc2cc3ccccc3cc2C(=O)NCCN)c1 | 89.5% (inactive)
61 | O=C(N(c1ccccc1)c1ccccc1)n1ccc2nc(Cl)nc(Cl)c21 | 63.3% (inactive)
62 | Cc1[nH]c(-c2cc(N)ccc2Cl)c2c1C(=O)CCCC2 | 36.5% (inactive)
63 | NC(=O)c1cc(Cl)ccc1NC(=O)/C=C/c1ccccc1 | 41% (inactive)
64 | Cn1cc(C(=O)c2nc(-c3c[nH]c4ccc(Br)cc34)no2)c2cc(F)ccc21 | 73.2% (inactive)
65 | Cc1[nH]c(-c2ccc3cc[nH]c3c2)c2c1C(=O)CCCC2 | 47.8% (inactive)
66 | O=C1/C(=C(/c2ccccc2)N2CCOCC2)Cc2ccccc21 | 38% (inactive)
67 | Cn1c(NCCc2ccc(O)c(O)c2)nc2c1c(=O)n(Cc1ccc(Cl)c(Cl)c1)c(=O)n2C | 81.2% (inactive)
68 | Cc1nn(-c2ccc(F)cc2)c2ncnc(Oc3ccc(NC(=O)Nc4ccc(Cl)c(C(F)(F)F)c4)cc3)c12 | 105% (inactive)
